Only some compounds are listed: those with a hit (about 9.2% of all), similar ones and a draw of the others.
FLuc counter = counter-screen for miR-21 project: firefly luciferase inhibitors or activators; purified FLuc, Km substrates, luminescence inhibition; Potency, µM (titrated, usually from 57.5 µM), usual class: inhibitors; 360,000 tested, 6.9% active; AID 588342; also: nearly all actives have a fitted effect of over 55% in size
Target sequence (P08659 whole entry, looked up): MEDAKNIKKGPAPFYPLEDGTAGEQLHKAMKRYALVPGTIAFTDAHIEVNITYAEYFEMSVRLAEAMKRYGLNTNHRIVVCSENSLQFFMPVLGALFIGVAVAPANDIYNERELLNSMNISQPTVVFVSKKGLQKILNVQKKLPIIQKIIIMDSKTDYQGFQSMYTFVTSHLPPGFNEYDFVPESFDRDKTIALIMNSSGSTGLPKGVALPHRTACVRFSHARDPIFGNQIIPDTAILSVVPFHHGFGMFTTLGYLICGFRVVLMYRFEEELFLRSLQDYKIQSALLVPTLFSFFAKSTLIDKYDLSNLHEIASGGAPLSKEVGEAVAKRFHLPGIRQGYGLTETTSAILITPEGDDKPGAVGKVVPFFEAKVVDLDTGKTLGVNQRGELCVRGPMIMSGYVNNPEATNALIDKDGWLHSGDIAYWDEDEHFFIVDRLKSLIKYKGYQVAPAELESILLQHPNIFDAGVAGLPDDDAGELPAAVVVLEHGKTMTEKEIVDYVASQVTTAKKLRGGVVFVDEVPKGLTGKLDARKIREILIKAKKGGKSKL
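Biochemical qHTS of compounds, final roughly 60 µM downward over six points, against 10 nM purified firefly luciferase using Km concentrations of substrates (10 uM D-luciferin, 10 uM ATP) in Tris acetate pH 7.5 buffer; luminescence output.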
NPC1 promoter act = activators of NPC1 promoter. Huh7 NPC1 promoter luciferase reporter, 24 h. Potency, µM (doses to about 9.22 µM), usual class: activators. 320,000 tested, 2.4% active. AID 485313; also: nearly all actives have a fitted effect of over 60% in size
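Stably transfected Huh7 (NPC1 promoter→luciferase), 1500 cells/well in Opti-MEM + 10% FBS, 2 h settle, then compound 24 h at 37 °C. Luminescence after 10 min with Amplite reagent.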
Rab9 prom act = activates the Rab9 promoter | 320,000 tested, 2.8% active | Huh7 Rab9 promoter-luciferase reporter, luminescence, 24 h | Potency, µM (highest dose often 9.22 µM), usual class: activators; also: nearly all actives have a fitted effect of over 60% in size
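Stable Rab9-luc Huh7, 1500 cells/well, 2 h settle; cmpd in DMSO, 24 h, 37 °C/5% CO2; luciferase reagent 10 min RT; luminescence.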
SMN2 splice up = SMN2 splice variant enhancement; AID 1458; HEK293 SMN2-luciferase splicing reporter, luminescence, 30-36 h; Potency, µM (doses to about 46.1 µM), usual class: activators; 210,000 tested, 2.8% active; also: nearly all actives have a fitted effect of over 55% in size
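HEK293 cells carry an SMN2 minigene-luciferase reporter in which exon 7 inclusion puts luciferase in frame. Cells were seeded at 2000 cells/well, attached for 10-12 hours, then exposed to compounds for 30-36 hours at 37C before ONE-Glo luminescence.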
ELG1 genotox = genotoxicity induction in ELG1-luciferase HEK293T cells; HEK293T ELG1-luciferase reporter, luminescence, 16 h; Potency, µM (titrated, usually from 46 µM), hits mostly activators; 330,000 tested, 1.3% active; AID 504466; also: nearly all actives have a fitted effect of over 60% in size
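Quantitative HTS format in 1536-well plates. HEK293T ELG1-luciferase reporter cells receive test compound and are incubated 16 hr at 37 °C, 5% CO2; ONE-Glo added, 30 min room temperature, then luminescence read.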
ELG1 DNA repair = blocks ELG1-dependent DNA repair in HEK293T cells; HEK293T ELG1-luciferase reporter, luminescence, 16 h; DNA damage induced by 5-fluorouridine; 330,000 tested, 2.3% active; AID 504467; Potency, µM (highest dose often 46.1 µM), actives largely listed as inhibitors; also: nearly all actives have a fitted effect of over 55% in size
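5-Fluorouridine DNA damage + compound/DMSO, 2,000 cells/well, 16 h, 37 °C/5% CO2. ONE-Glo, 30 min RT, luminescence. Readout = decrease in reporter signal.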
Each line names hits and unclear results; the compound was inactive in the other large screens. Calls follow the shape of the dose curve; as a rule, active = well fitted curve in the direction sought with a large enough effect; inconclusive = small, poorly fitted or top-dose-only effect, or another doubt; inactive = no such curve, though single readings can be large; an effect the other way counts as inactive or inconclusive.

Cc1ccc(-c2cc(C(=O)Nc3c(C#N)cnn3C)no2)cc1	FLuc counter 6.7µM, SMN2 splice up inconclusive, ELG1 DNA repair inconclusive
CCn1c(CNc2ccc(C(=O)O)cc2)nc2ccccc21	none (no result: NPC1 promoter act, Rab9 prom act, ELG1 genotox, ELG1 DNA repair)
O=Cc1c[nH]c2ccc(OCc3ccccc3)cc12	FLuc counter inconclusive, ELG1 DNA repair inconclusive (no result: SMN2 splice up)
COC(=O)COc1ccc2c(=O)c(-c3ccccc3)coc2c1	FLuc counter 17µM (no result: SMN2 splice up)
COc1ccc(OC)c(S(=O)(=O)NCC(=O)NC2CCCCCC2)c1	none (no result: SMN2 splice up)
COc1ccc(-c2noc(N(C)CC(=O)Nc3cccc(C(F)(F)F)c3)n2)cc1	FLuc counter 8.5µM, NPC1 promoter act inconclusive, ELG1 DNA repair inconclusive
CC1(C2CC2)NC(=O)N(CC(=O)N2CCN(S(=O)(=O)c3ccc(F)c(F)c3)CC2)C1=O (centres undefined)	none (no result: SMN2 splice up)
N#Cc1ccccc1CSc1nc(N)cc(N)n1	none (no result: SMN2 splice up)
COc1ccc(-c2cc(C(=O)NCCc3ccccc3)c3c(-c4ccccc4)[nH]nc3n2)cc1	none (no result: NPC1 promoter act, Rab9 prom act, SMN2 splice up, ELG1 genotox, ELG1 DNA repair)
Cc1ccc2c(c1)c1c(c(=O)n(-c3ccccc3C)c(=O)n1CC(=O)NCC1CCCO1)n2C (centres undefined)	none (no result: SMN2 splice up)
O=S1(=O)N=C(N2CCOCC2)c2ccccc21	none
COc1ccc(CN=C(C)c2c(C(F)(F)F)[nH]n(-c3nc4ccccc4s3)c2=O)cc1	FLuc counter 6.7µM, NPC1 promoter act inconclusive, Rab9 prom act 4µM, ELG1 genotox 15µM, ELG1 DNA repair inconclusive
COc1cc2c(cc1NC(=O)C(C)OC(=O)c1ccc(S(=O)(=O)Nc3ccccc3Cl)cc1)oc1ccccc12 (centres undefined)	none (no result: SMN2 splice up)
CC(C)Oc1ccc2c(=O)cc(-c3ccccc3)oc2c1	SMN2 splice up 6.3µM (no result: FLuc counter, NPC1 promoter act, Rab9 prom act, ELG1 genotox, ELG1 DNA repair)
COc1ccc2nc(NC(=O)CCNC(=O)c3ccccc3Cl)sc2c1	FLuc counter 19µM, SMN2 splice up 16µM
COc1ccc(S(=O)(=O)N2CCOC2CNC(=O)C(=O)NCCc2ccc(OC)c(OC)c2)cc1C (centres undefined)	ELG1 DNA repair 15µM
CSc1sc(C(=O)NC(=O)NCc2ccncc2)c(C)c1-c1ccon1	ELG1 DNA repair inconclusive (no result: SMN2 splice up)
Cc1ccsc1/C=N/Nc1ncc(Cl)cc1Cl	FLuc counter 2.7µM, NPC1 promoter act 2.8µM, Rab9 prom act inconclusive, SMN2 splice up inconclusive, ELG1 genotox inconclusive, ELG1 DNA repair inconclusive
Cc1nc2cc(C(=O)N3CCN(C)CC3)ccc2n1C	none (no result: SMN2 splice up)
CC(C)c1c(C(=O)N/N=C/c2cccc(OCc3ccc(F)cc3)c2)nnn1-c1nonc1N	ELG1 DNA repair inconclusive (no result: SMN2 splice up)
COc1ccc(CC(=O)Nc2nc(-c3cc(OC)ccc3OC)cs2)cc1	ELG1 DNA repair inconclusive
CC(C)C(NS(=O)(=O)c1cccc2cccnc12)C(=O)Nc1ccc(OC(F)(F)F)cc1 (centres undefined)	none (no result: NPC1 promoter act, Rab9 prom act, SMN2 splice up, ELG1 genotox, ELG1 DNA repair)
O=C(CSc1ncc(S(=O)(=O)c2ccc(Br)cc2)c(=O)[nH]1)NCc1ccccc1Cl	FLuc counter 9.5µM (no result: NPC1 promoter act, Rab9 prom act, ELG1 genotox, ELG1 DNA repair)
Cc1c(-c2cccc(NC(=O)Nc3ccccc3)c2)nc2ncccn12	FLuc counter 19µM (no result: NPC1 promoter act, Rab9 prom act, SMN2 splice up, ELG1 genotox, ELG1 DNA repair)
Cc1oc(/N=C/c2ccccc2O)c(C#N)c1C	none
CC1CCN(C(=O)CN2CCSc3ccc(S(=O)(=O)N(C)C)cc32)CC1	none (no result: NPC1 promoter act, Rab9 prom act, SMN2 splice up, ELG1 genotox, ELG1 DNA repair)
O=C(CP(=O)(c1ccccc1)c1ccccc1)Nc1nc2ccc(Cl)cc2s1	none (no result: SMN2 splice up)
O=C(Nc1nc2ccccc2s1)c1ccc([N+](=O)[O-])o1	FLuc counter 6.75µM, NPC1 promoter act inconclusive, Rab9 prom act inconclusive, ELG1 DNA repair inconclusive (no result: SMN2 splice up)
Cc1oc(C(C)(C)C)cc1C(=O)Nc1cccc(/C=C\C(=O)O)c1	FLuc counter 8.49µM, ELG1 DNA repair inconclusive
COc1ccc2c(c1)CCc1c-2n[nH]c1C(=O)O	FLuc counter 11µM
Oc1ccc(Nc2nc(-c3ccccc3)nc3ccccc23)cc1	FLuc counter inconclusive, ELG1 DNA repair inconclusive (no result: SMN2 splice up)
COc1cc(-c2cc(C(=O)N3CCN(c4ccccn4)CC3)c3ccccc3n2)cc(OC)c1OC	ELG1 DNA repair 8.2µM
CCOc1ccc(/C=C2\CCC(C3CCCC3)C2=O)cc1 (centres undefined)	FLuc counter 0.54µM, NPC1 promoter act 3.5µM, Rab9 prom act 4µM, ELG1 genotox inconclusive, ELG1 DNA repair inconclusive (no result: SMN2 splice up)
Cc1c(C)n(CCO)c2ncnc(Nc3ccc(F)cc3)c12	FLuc counter 19µM, Rab9 prom act inconclusive, ELG1 genotox inconclusive, ELG1 DNA repair inconclusive (no result: SMN2 splice up)
N/C(=C\C(=O)c1cc(Cl)ccc1O)C(Cl)(Cl)Cl	ELG1 genotox inconclusive, ELG1 DNA repair inconclusive (no result: SMN2 splice up)
Cc1ccccc1NC(=O)CN1C(=O)S/C(=C\c2ccc(-c3cccc(C(=O)O)c3C)o2)C1=O	FLuc counter inconclusive, SMN2 splice up 11µM
COc1ccc(-c2ccc(C(C)=O)cc2)cc1[C@H]1[C@@H]2C=CCC[C@@]2(C)C(=O)N1Cc1ccccc1	ELG1 DNA repair 20.6µM (no result: SMN2 splice up)
O=C(COC(=O)c1cn(-c2ccccc2)nc1-c1cccnc1)NC1CC1	none
